This passage reports growth inhibition, inhibition and outcome results from PubChem BioAssay.

Unmarked numbers belong to inactive results. For part of these data: Entries with a potency or affinity are not part of this list. The source made the active and inactive calls. Unless noted, no rule for the calls is given here.

Test [1] can be described thus: antimalarial activity against Dd2 strain (AID 2302;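 active = growth inhibition above 50% at the single 2 µM test dose, taken to imply half-maximal potency below 2 µM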;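 also: 0% = DMSO untreated growth and 100% = chloroquine plus artemisinin killed control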). As to conditions: P. falciparum Dd2 in RBCs, LDH growth readout, 72 h; at 2 µM; hits give high values.
Test [2] in a line: HepG2 cytotoxicity, primary screen, cytotoxicity control for P. falciparum antimalarial project, cell-based, ATP luminescence (AID 2303;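 active = inhibition above 50%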;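 also: 0% = DMSO wells and 100% = digitonin-killed cells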). As to conditions: HepG2 viability, 24-48 h, at 10 µM, hits give high values.
In test [3] the target is L-lactate dehydrogenase (Plasmodium falciparum (isolate CDC / Honduras)) (UniProt Q27743). Kind of test: PfLDH activity inhibition – cell lysate, 3D7 strain, counter-screen for P. falciparum growth inhibition project (AID 2304).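 Also: 0% = vehicle and 100% = reference inhibitor.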 As to conditions: P. falciparum 3D7 crude extract, LDH APAD/NBT absorbance; at 2 µM; hits give high values.
Chain of L-lactate dehydrogenase (Plasmodium falciparum (isolate CDC / Honduras)) (Q27743 whole entry, looked up): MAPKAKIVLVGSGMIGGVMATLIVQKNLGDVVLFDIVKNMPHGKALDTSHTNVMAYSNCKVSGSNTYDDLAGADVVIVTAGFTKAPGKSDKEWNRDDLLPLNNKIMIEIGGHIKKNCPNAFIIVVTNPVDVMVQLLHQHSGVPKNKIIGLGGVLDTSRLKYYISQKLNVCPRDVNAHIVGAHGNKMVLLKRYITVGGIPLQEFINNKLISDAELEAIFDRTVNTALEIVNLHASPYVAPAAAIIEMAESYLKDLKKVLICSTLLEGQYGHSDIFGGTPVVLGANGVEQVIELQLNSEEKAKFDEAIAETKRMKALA
Test [4] can be described thus: inhibition of 3D7 malaria parasite growth – strain 3D7 (AID 2306).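 Also: 0% = DMSO wells and 100% = chloroquine plus artemisinin control wells.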 As to conditions: P. falciparum 3D7 erythrocytic growth, LDH absorbance, 72 h; at 2 µM; hits give high values.
Test [5] addresses Calcium-dependent protein kinase 1 (Plasmodium falciparum (isolate 3D7)) (UniProt P62344). In words: PfCDPK1 kinase inhibitors, biochemical, TCAMS library (AID 1159585; cut-off not given, nearly all actives have IC50 up to about 0.98 µM;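 also: inhibitors leave more ATP so luminescence rises with inhibition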). As to conditions: recombinant PfCDPK1, Kinase-Glo ATP depletion luminescence.
Test [6] has as its target Plasmodium falciparum protein kinase 6 (PK6, PF3D7_1337100) (UniProt Q8IDW1). Kind of test: PfPK6 kinase inhibitors, biochemical, TCAMS library (AID 1159586). As to conditions: recombinant PfPK6, Kinase-Glo ATP depletion luminescence.
The target in test [7] is Protein kinase 7 (PK7), Plasmodium falciparum 3D7 (PF3D7_0213400) (UniProt Q7YTF7). Kind of test: inhibition of Plasmodium PK7 catalytic activity – biochemical, TCAMS antimalarial set, Kinase-Glo luminescence (AID 1159587). As to conditions: recombinant PfPK7, Kinase-Glo ATP depletion luminescence.
Chain of Protein kinase 7 (PK7), Plasmodium falciparum 3D7 (PF3D7_0213400) (Q7YTF7 1-343): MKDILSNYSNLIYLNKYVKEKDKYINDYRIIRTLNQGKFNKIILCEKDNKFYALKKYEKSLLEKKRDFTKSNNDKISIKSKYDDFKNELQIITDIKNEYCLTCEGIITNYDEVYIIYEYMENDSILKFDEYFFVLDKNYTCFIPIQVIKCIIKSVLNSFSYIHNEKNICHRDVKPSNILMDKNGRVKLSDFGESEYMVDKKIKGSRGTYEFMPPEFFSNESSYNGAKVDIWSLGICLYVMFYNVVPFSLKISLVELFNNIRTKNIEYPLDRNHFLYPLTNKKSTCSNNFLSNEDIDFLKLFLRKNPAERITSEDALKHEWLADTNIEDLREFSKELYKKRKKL
Test [8] deals with Calcium-dependent protein kinase 4 (Plasmodium falciparum (isolate 3D7)) (UniProt Q8IBS5). Kind of test: PfCDPK4 kinase inhibitors, biochemical, TCAMS library (AID 1159588; cut-off not given, nearly all actives have IC50 up to about 0.91 µM). As to conditions: recombinant PfCDPK4, Kinase-Glo ATP depletion luminescence.
Chain of Calcium-dependent protein kinase 4 (Plasmodium falciparum (isolate 3D7)) (Q8IBS5 whole entry, looked up): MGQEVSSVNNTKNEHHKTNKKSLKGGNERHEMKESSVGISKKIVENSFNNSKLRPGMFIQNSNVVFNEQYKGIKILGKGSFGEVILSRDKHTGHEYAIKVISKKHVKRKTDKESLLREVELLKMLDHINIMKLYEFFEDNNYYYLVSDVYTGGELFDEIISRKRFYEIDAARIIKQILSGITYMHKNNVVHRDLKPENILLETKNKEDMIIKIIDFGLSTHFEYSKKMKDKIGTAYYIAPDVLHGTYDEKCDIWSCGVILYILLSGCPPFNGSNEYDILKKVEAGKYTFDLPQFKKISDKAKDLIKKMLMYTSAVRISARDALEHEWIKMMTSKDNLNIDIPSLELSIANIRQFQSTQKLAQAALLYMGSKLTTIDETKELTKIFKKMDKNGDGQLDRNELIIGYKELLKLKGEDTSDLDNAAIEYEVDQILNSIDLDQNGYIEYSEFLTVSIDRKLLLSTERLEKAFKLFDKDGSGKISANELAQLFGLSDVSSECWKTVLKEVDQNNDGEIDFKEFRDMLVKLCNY

Chain of Calcium-dependent protein kinase 1 (Plasmodium falciparum (isolate 3D7)) (P62344 whole entry, looked up): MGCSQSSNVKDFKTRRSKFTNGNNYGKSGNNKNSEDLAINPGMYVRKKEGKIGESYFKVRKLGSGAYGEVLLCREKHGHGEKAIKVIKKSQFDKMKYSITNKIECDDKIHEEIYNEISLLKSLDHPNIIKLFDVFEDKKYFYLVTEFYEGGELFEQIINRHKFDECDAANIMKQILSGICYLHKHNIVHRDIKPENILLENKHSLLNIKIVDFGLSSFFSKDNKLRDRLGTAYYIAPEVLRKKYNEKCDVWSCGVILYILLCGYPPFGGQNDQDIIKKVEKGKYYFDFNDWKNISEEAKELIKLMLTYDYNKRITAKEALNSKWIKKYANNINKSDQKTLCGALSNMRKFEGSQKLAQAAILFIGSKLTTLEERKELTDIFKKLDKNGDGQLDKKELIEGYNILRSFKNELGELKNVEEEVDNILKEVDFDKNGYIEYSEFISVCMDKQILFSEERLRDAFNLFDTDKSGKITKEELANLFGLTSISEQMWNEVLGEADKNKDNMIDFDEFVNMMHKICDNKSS
Chain of Plasmodium falciparum protein kinase 6 (PK6, PF3D7_1337100) (Q8IDW1 1-305): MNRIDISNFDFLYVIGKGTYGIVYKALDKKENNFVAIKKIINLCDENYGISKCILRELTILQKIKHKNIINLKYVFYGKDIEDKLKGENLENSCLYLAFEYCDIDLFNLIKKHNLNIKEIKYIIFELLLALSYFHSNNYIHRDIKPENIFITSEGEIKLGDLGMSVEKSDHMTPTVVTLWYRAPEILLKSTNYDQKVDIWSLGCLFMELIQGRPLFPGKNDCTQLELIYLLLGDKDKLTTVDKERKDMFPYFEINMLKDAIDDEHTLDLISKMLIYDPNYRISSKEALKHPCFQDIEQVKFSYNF

For the compound `COc1cc2c(cc1OC)C(c1ccc(Br)cc1)CN(C)CC2` (stereo not drawn), the growth inhibition is -3% in test [1] and 86% (active) in test [4]. The inhibition in test [2] is 8%; in test [3], -3%. The result in test [5], in test [6], in test [7] and in test [8] was inactive.
Turning to `N=C(N)c1ccc(-c2cc(-c3cccc(C(=N)N)c3)on2)cc1`, the growth inhibition in test [1] was 45%; in test [4] it was 96% (active). Also, the inhibition in test [2] is 7%; in test [3], 2%. For the same compound, the result in test [5], in test [6], in test [7] and in test [8] was inactive.
Take `O=S(=O)(NC1CCN(c2ccnc3cc(Cl)ccc23)C1)c1ccc(F)cc1` (stereo not drawn): the growth inhibition was 88% (active) in test [1] and 98% (active) in test [4]. The inhibition in test [2] and in test [3] was 3% throughout. In addition, the result in test [5], in test [6], in test [7] and in test [8] was inactive.
Turning to `CCC(=O)Oc1ccc(NC(=O)c2cccc(OC)c2)cc1`, the growth inhibition in test [1] was 3%; in test [4], 98% (active). The inhibition in test [2] is 17%; in test [3] it was 6%. In addition, the outcome in test [5], in test [6], in test [7] and in test [8] was inactive.
As for `O=C(Nc1cccnc1)c1cc(-c2cccnc2)nc2ccc(Br)cc12`, the growth inhibition is 60% (active) in test [1] and 99% (active) in test [4]. The results for the inhibition in test [2] and in test [3] were 9% and 1%, respectively. For the same compound, the result in test [5], in test [6], in test [7] and in test [8] was inactive.
Consider `Cc1cccc(CC2CC(=O)N(c3ccc([N+](=O)[O-])cc3)C2=O)c1` (stereo not drawn), for which the values for the growth inhibition in test [1] and in test [4] were 1% and 95% (active), respectively. Moreover, the inhibition is 11% in test [2] and 2% in test [3]. Also, the result in test [5], in test [6], in test [7] and in test [8] was inactive.
For the compound `c1ccc(N2CCN(c3cc(-c4cccnc4)nc(-c4ccncc4)n3)CC2)nc1`, the growth inhibition in test [1] was 22%; in test [4] it was 99% (active). Besides, the results for the inhibition in test [2] and in test [3] were 22% and -2%, respectively. In addition, the result in test [5], in test [6], in test [7] and in test [8] was inactive.
Regarding `CCOc1cc(CNCCCCCCNCc2cc(OCC)c(OCC)c3ccccc23)c2ccccc2c1OCC`, the growth inhibition in test [1] is 99% (active); in test [4], 101% (active). Moreover, the inhibition in test [2] is 100% (active); in test [3] it was 2%. The result in test [5], in test [6], in test [7] and in test [8] was inactive.
As for `CC(C)(C)c1ccc2nc(-c3ccc(/C=C/C(=O)NC4CCN(Cc5ccccc5)CC4)cc3)[nH]c2c1`, the growth inhibition in test [1] is 96% (active); in test [4], 101% (active). In addition, the inhibition is 45% in test [2] and -2% in test [3]. Moreover, the result in test [5], in test [6], in test [7] and in test [8] was inactive.
For the compound `CC(=O)N(C)c1cccc(C(=O)Nc2ccc(-c3cccc(-c4nc5ccc(C(F)(F)F)cc5[nH]4)c3)cc2)c1`, the growth inhibition in test [1] was 10%; in test [4] it was 94% (active). In addition, the inhibition in test [2] was 79% (active); in test [3], -2%. Moreover, the result in test [5], in test [6], in test [7] and in test [8] was inactive.
For `CCOC(=O)c1[nH]c(-c2ccc(-c3ccccc3)cc2)nc1N`, the figures for the growth inhibition in test [1] and in test [4] were 2% and 98% (active), respectively. Moreover, the inhibition in test [2] was -1%; in test [3] it was 6%. Moreover, the outcome in test [5], in test [6], in test [7] and in test [8] was inactive.
For `O=C(/C=C/c1ccc(Cl)c(Cl)c1)NCCCCCN1CCC(c2cn[nH]c2-c2ccccc2)CC1`, the growth inhibition was -2% in test [1] and 85% (active) in test [4]. Further, the figures for the inhibition in test [2] and in test [3] were 28% and -2%, respectively. Also, the outcome in test [5], in test [6], in test [7] and in test [8] was inactive.
Consider `CC(C)Cn1cc(C2CCN(CCN3CCC(CNC(=O)c4ccc(-c5ccc(C#N)cc5)cc4)CC3)CC2)c2ccccc21`, for which the growth inhibition was 98% (active) in test [1] and 100% (active) in test [4]. The inhibition in test [2] is 28%; in test [3] it was 8%. Besides, the outcome in test [5], in test [6], in test [7] and in test [8] was inactive.
As for `O=C(Nc1ccccc1-c1ccccc1)C1CCCN1C(=O)Nc1ccc(Cl)cc1` (stereo not drawn), the growth inhibition in test [1] was 90% (active); in test [4] it was 96% (active). Also, the inhibition in test [2] is -6%; in test [3], -4%. The result in test [5], in test [6], in test [7] and in test [8] was inactive.
For `Cc1ccc2c(=O)n(C)c(=O)n(C)c2n1`, the growth inhibition in test [1] is -3%; in test [4], 98% (active). Further, the results for the inhibition in test [2] and in test [3] were 15% and 4%, respectively. In addition, the result in test [5], in test [6], in test [7] and in test [8] was inactive.
In the case of `CN(CCCCNC(=O)c1ccc(-c2ccccc2)cc1)C1CCc2c(O)cccc2C1` (stereo not drawn), the growth inhibition was 21% in test [1] and 102% (active) in test [4]. Further, the inhibition in test [2] was 24%; in test [3], 0%. The outcome in test [5], in test [6], in test [7] and in test [8] was inactive.
Regarding `COc1cccc(NC(=O)N2CCOC(CCN3CCC4(CCc5ccccc54)CC3)(c3ccc(Cl)c(Cl)c3)C2)c1` (stereo not drawn), the growth inhibition in test [1] was 72% (active); in test [4], 94% (active). Further, the figures for the inhibition in test [2] and in test [3] were 97% (active) and 5%, respectively. In addition, the result in test [5], in test [6], in test [7] and in test [8] was inactive.
`Cc1cccc(C(=O)Nc2ccnc(N3CCCN(Cc4cccc(O)c4)CC3)c2)c1`: the results for the growth inhibition in test [1] and in test [4] were 13% and 84% (active), respectively. Further, the inhibition in test [2] was -21%; in test [3], 3%. Besides, the outcome in test [5], in test [6], in test [7] and in test [8] was inactive.
For `CN(C)CCCc1cc(NC(=O)Nc2cccc(Cl)c2Cl)ccc1I`, the growth inhibition was 45% in test [1] and 102% (active) in test [4]. For the same compound, the figures for the inhibition in test [2] and in test [3] were 12% and 1%, respectively. For the same compound, the result in test [5], in test [6], in test [7] and in test [8] was inactive.
As to `COc1ccccc1CCNc1ncnc2c1[nH]c1ccc(F)cc12`, the growth inhibition was 68% (active) in test [1] and 95% (active) in test [4]. The inhibition was 49% in test [2] and 0% in test [3]. In addition, the result in test [5], in test [6], in test [7] and in test [8] was inactive.
`Nc1cccc(CNCc2ccc(-c3cccc(-c4nc5ccccc5[nH]4)c3)cc2)c1`: the growth inhibition in test [1] is 78% (active); in test [4] it was 103% (active). The inhibition was 12% in test [2] and 6% in test [3]. Besides, the outcome in test [5], in test [6], in test [7] and in test [8] was inactive.
